# Test results from ChEMBL document CHEMBL3988442, “University of Dundee, Small-Polar-MMV Screening Library” (2021).
# Hit rate of the full screen: of about 69,000 compounds, about 420 (0.61%) showed an effect of 50% or more. The sample as a whole holds a higher share of strong results than the screen did.
# Target: T1, Histidine--tRNA ligase (Leishmania infantum) (UniProt A4I591)
# T1 sequence (whole entry): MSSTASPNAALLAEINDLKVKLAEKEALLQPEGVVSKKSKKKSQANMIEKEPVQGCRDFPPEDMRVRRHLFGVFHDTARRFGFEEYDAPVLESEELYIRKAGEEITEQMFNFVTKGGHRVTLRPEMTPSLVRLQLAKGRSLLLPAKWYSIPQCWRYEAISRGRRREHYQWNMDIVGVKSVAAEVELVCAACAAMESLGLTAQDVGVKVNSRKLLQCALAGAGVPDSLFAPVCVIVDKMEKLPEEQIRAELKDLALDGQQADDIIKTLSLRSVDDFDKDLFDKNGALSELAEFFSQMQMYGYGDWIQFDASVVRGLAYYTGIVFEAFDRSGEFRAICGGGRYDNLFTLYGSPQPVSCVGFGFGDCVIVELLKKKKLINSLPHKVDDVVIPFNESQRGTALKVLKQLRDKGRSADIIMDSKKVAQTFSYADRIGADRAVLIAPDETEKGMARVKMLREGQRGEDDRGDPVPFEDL
# Experiment: Leishmania infantum Histidine tRNA synthetase (LdHisRS)
# Format: functional
# Design: scale not given: in the data most compounds retested in dose-response had high values
# Conditions: 30 µM
row,Structure (SMILES),Percent Effect
1,CN1CCN(Cc2nnc(C3CCN(CC4CC4)CC3)n2C)CC1,21.1%
2,O=C1NC(c2ccccc2)=N[C@@]12CC[C@@H]1CN(Cc3ccncc3)C[C@@H]12,25%
3,CN(Cc1ccco1)[C@@H]1CN(C(=O)c2cnccn2)C[C@@H]2CCCO[C@@H]21,11.3%
4,CS(=O)(=O)NC1CCN(C(=O)c2ccc(F)cc2)CC1,28.1%
5,COCC1(CNC(=O)[C@@]23CNC[C@@H]2CN(C2CCCC2)C3)CC1,12.8%
6,Cc1ccc(CN2CC[C@H]3C[C@@H](c4nc(C5CC5)cs4)O[C@@H]3C2)o1,19.8%
7,CCCn1cc(Cl)c(C(=O)N2C[C@H]3C[C@H](OC)C[C@H]3C2)n1,8.63%
8,O=C(N[C@@H]1CN(c2ncccn2)C[C@@H]2CCCO[C@@H]21)c1cccnc1,2.86%
9,NC(=O)CS(=O)(=O)Cc1csc(-c2ccc(F)cc2)n1,16.9%
10,c1ccc2c(c1)N(CC1CCOC1)CC21CCN(c2cnccn2)CC1 (configuration not stated),39.1%
11,CCn1nc2c(cc1=O)CN(c1ncnc3sccc13)CC2,102%
12,O=C([C@H]1CN(Cc2ccoc2)C[C@H]2OCC[C@@H]12)N1CCCCO1,22.2%
13,CCCc1ccc(CN2CCN(C(=O)NCC)[C@H]3CS(=O)(=O)C[C@H]32)o1,13.2%
14,O=C(C1CCCCC1)N1C[C@@H]2CCN(c3cnccn3)C[C@@H]2C1,46.8%
15,CCOc1ccc(-c2c(C#N)c(N)nc3c2COCC3)cn1,21.7%
16,Cn1ccnc1CN1CCCC(Cc2ccnc3ccncc23)CC1 (configuration not stated),43.3%

row,Structure (SMILES),Percent Effect
1,CN1CCN(C(=O)[C@H]2CC[C@@H]3[C@@H](CCN3Cc3nccs3)O2)CC1,-10.1%
2,Cc1nnc(NCCc2coc(-c3ccc(F)cc3)n2)c(C#N)c1C,48.6%
3,COc1ccccc1C1CC(=O)Nc2c1c(=O)[nH]n2C(C)C (configuration not stated),16.5%
4,CCC[C@@H]1CN(C(=O)c2cc3ccccc3cc2O)C[C@H]1N(C)C,77.1%
5,CS(=O)(=O)N1C[C@@H]2CC[C@H](C1)N(C(=O)CCc1n[nH]c3c1CCCC3)C2,14.5%
6,COCc1nc2cc(NCc3sc(C)nc3C)ccc2o1,79.5%
7,Cc1cc(C)n(CC(=O)N2C[C@@H]3CC[C@H](C2)N(CC2CCC2)C3)c(=O)n1,57.1%
8,COCCN(Cc1ccoc1)C(=O)c1ccccn1,16.4%
9,CCCOCC1CCN(C(=O)Cn2ncc(N3CCCC3)cc2=O)C1 (configuration not stated),-3.8%
10,COCC(=O)N1C[C@H]2CNC[C@@]2(C(=O)NCc2cc(C)n[nH]2)C1,1.43%
11,CN(Cc1ccsc1)C(=O)Nc1ccc(=O)n(C)c1,123%
12,CS(=O)(=O)c1ccc(OCCCN2CCc3cncnc3C2)cc1,12.5%
13,COCCOc1ncccc1NCc1nc2ccccc2n1C,15.7%
14,CN(C)c1ncccc1N(C)C(=O)Cn1cc(-c2ccccc2)nn1,0%
15,CNC[C@H]1CC[C@H](c2cc(CN(C)S(=O)(=O)N(C)C)n(C)n2)CC1,-50%
16,COc1ccc(OC)c(C2CC(=O)Nc3nc(N4CCOCC4)sc32)c1 (configuration not stated),102%
